Reference: the supplement of paper PMC6089552
Among all 3,200 compounds or so, about 300 (9.4%) showed activity. For the sample, actives were picked, then their nearest neighbours and some compounds at random.

System: A673/TR/shEF
Assay: cell viability (LOESS-normalised, relative to median of negative controls) (log2 ratio); higher = more viable cells (less compound effect), active = hit call of the paper (over 3 MAD below the median)
Conditions: treatment time: 72 h
Summary of the method: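 Doxycycline, present or absent from 24 h before compounds, was used to induce EWS-FLI1 shRNA knockdown in A673/TR/shEF Ewing sarcoma cells at 1,500 per well in 384-well plates. Cells then received library compounds at two or more concentrations, or DMSO controls, for three days. Viability was measured by CellTiter-Glo luminescence on an Envision reader, and per-plate LOESS correction, division by the negative-control median and log2 transformation followed.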

[1] = 0.25 µM, library screen: screen1, EWS-FLI1 expression: high (no doxycycline)
[2] = 0.25 µM, library screen: screen1, EWS-FLI1 expression: low (doxycycline-induced shRNA knockdown)
[3] = 2.5 µM, library screen: screen1, EWS-FLI1 expression: high (no doxycycline)
[4] = 2.5 µM, library screen: screen1, EWS-FLI1 expression: low (doxycycline-induced shRNA knockdown)
[5] = 0.25 µM, library screen: screen2, EWS-FLI1 expression: high (no doxycycline)
[6] = 0.25 µM, library screen: screen2, EWS-FLI1 expression: low (doxycycline-induced shRNA knockdown)
[7] = 2.5 µM, library screen: screen2, EWS-FLI1 expression: high (no doxycycline)
[8] = 2.5 µM, library screen: screen2, EWS-FLI1 expression: low (doxycycline-induced shRNA knockdown)
[9] = 0.103 µM, library screen: screen3, EWS-FLI1 expression: high (no doxycycline)
[10] = 0.103 µM, library screen: screen3, EWS-FLI1 expression: low (doxycycline-induced shRNA knockdown)
[11] = 0.308 µM, library screen: screen3, EWS-FLI1 expression: high (no doxycycline)
[12] = 0.308 µM, library screen: screen3, EWS-FLI1 expression: low (doxycycline-induced shRNA knockdown)
[13] = 0.926 µM, library screen: screen3, EWS-FLI1 expression: high (no doxycycline)
[14] = 0.926 µM, library screen: screen3, EWS-FLI1 expression: low (doxycycline-induced shRNA knockdown)
[15] = 2.8 µM, library screen: screen3, EWS-FLI1 expression: high (no doxycycline)
[16] = 2.8 µM, library screen: screen3, EWS-FLI1 expression: low (doxycycline-induced shRNA knockdown)
[17] = 8.3 µM, library screen: screen3, EWS-FLI1 expression: high (no doxycycline)
[18] = 8.3 µM, library screen: screen3, EWS-FLI1 expression: low (doxycycline-induced shRNA knockdown)
[19] = 25 µM, library screen: screen3, EWS-FLI1 expression: high (no doxycycline)
[20] = 25 µM, library screen: screen3, EWS-FLI1 expression: low (doxycycline-induced shRNA knockdown)
[21] = 0.025 µM, library screen: screen1, EWS-FLI1 expression: high (no doxycycline)
[22] = 0.025 µM, library screen: screen1, EWS-FLI1 expression: low (doxycycline-induced shRNA knockdown)
[23] = 25 µM, library screen: screen1, EWS-FLI1 expression: high (no doxycycline)
[24] = 25 µM, library screen: screen1, EWS-FLI1 expression: low (doxycycline-induced shRNA knockdown)

Measured: cell viability (log2)

O=C(O)CSc1nnc(COc2ccccc2)n1-c1ccc(Cl)cc1
inactive: [1] 0.0719 | [2] -0.0199 | [3] 0.0305 | [4] 0.0659

CC1(C)C=CC(=O)[C@@]2(C)C1CC(=O)[C@]1(C)C2CC[C@@]2(C)[C@H](c3ccoc3)OC(=O)C3OC321 (some centres undefined)
inactive: [1] 0.0164 | [2] 0.0615 | [3] 0.135 | [4] 0.0703

C=C(O)CCC/C=C\C[C@@H]1[C@@H](/C=C/[C@H](O)C2Cc3ccccc3C2)[C@@H](F)C[C@@H]1O
inactive: [5] 0.175 | [6] 0.154 | [7] 0.111 | [8] 0.184

Cc1ccc2c(c1)C(N1CCN(C)CC1)=Nc1cccnc1N2
inactive: [5] 0.144 | [6] 0.13 | [7] 0.0813 | [8] 0.0355

CC1(C)C=Cc2cc3ccc(=O)oc3cc2O1
inactive: [1] 0.0334 | [2] 0.0455 | [3] 0.0429 | [4] 0.132

Cc1ccc(C(=O)NCc2ccc3c(c2)OCO3)cc1
inactive: [1] 0.0742 | [2] -0.0061 | [3] 0.0676 | [4] 0.0498

COc1ccccc1/C=C1\SC(=S)N(C2CCS(=O)(=O)C2)C1=O (centres undefined)
inactive: [1] 0.0633 | [2] 0.0907 | [3] 0.0733 | [4] 0.0539

COc1ccc(OC)c(CN2CCN(Cc3cccnc3)CC2)c1
inactive: [1] 0.114 | [2] 0.038 | [3] 0.0976 | [4] -0.0472

N/C(=N/c1nc2ccccc2o1)NC(=O)Nc1ccccc1
inactive: [1] 0.05 | [2] 0.11 | [3] 0.0784 | [4] 0.171

NCC1COc2ccccc2O1 (centres undefined)
inactive: [1] 0.104 | [2] -0.0116 | [3] 0.0686 | [4] 0.0513

COc1cccc(C=CC(=O)O)c1C(C)C
inactive: [1] 0.0613 | [2] 0.0863 | [3] 0.0736 | [4] 0.0985

CCC(=O)OC1[C@@H]2CC3=C4CC(=O)O[C@@H](c5ccoc5)[C@]4(C)CCC3[C@@](C)(C2=O)[C@@H](CC(=O)OC)C1(C)C (some centres undefined)
inactive: [1] 0.0873 | [2] -0.00184 | [3] 0.0649 | [4] 0.122

NCCC(=O)N[C@@H](Cc1cnc[nH]1)C(=O)O
inactive: [1] 0.026 | [2] 0.0201 | [3] 0.0679 | [4] 0.084

CC(C)n1c(/C=C/C(O)CC(O)CC(=O)O)c(-c2ccc(F)cc2)c2ccccc21 (centres undefined)
active: [17] -0.668 | [18] -0.538 | [19] -2.7 | [20] -1.87
inactive: [9] 0.107 | [10] 0.0332 | [11] 0.201 | [12] 0.108 | [13] 0.169 | [14] 0.0801 | [15] 0.0218 | [16] -0.0661

O=C(O)C[C@H](O)C[C@H](O)/C=C/c1c(C2CC2)nc2ccccc2c1-c1ccc(F)cc1
inactive: [9] 0.0626 | [10] -0.0656 | [11] -0.114 | [12] -0.0155
active: [13] -0.533 | [14] -0.345 | [15] -1.53 | [16] -0.986 | [17] -2.09 | [18] -1.25 | [19] -3.51 | [20] -3.56

CC(C)c1c(C(=O)Nc2ccccc2)c(-c2ccccc2)c(-c2ccc(F)cc2)n1CC[C@@H](O)C[C@@H](O)CC(=O)O
inactive: [1] 0.091 | [2] 0.0242 | [3] 0.147 | [4] -0.0132

O=C1O[C@H]([C@@H](O)CO)C([O-])=C1[O-].[Ca+2]
inactive: [1] 0.0808 | [2] 0.0736 | [3] 0.131 | [4] 0.127

CC1=C(C(=O)Nc2ccccc2Cl)C(c2ccccc2Cl)NC(=S)N1 (centres undefined)
inactive: [1] 0.0969 | [2] 0.0233 | [3] 0.106 | [4] 0.0823

CCc1c(C)c(C#N)c2nc3ccccc3n2c1-n1ccnc1C
inactive: [1] 0.109 | [2] 0.0379 | [3] 0.104 | [4] 0.136

CC(=O)Oc1ccc2c(c1)CC[C@@H]1[C@@H]2CC[C@]2(C)[C@@H](O)CC[C@@H]12
inactive: [1] 0.103 | [2] -0.00729 | [3] 0.0771 | [4] 0.0723

COc1c(O)cc(O)c2c(=O)c(-c3ccc(O)cc3)coc12
inactive: [1] 0.0728 | [2] 0.0747 | [3] 0.145 | [4] 0.165

COc1c/c(=C2\C=c3ccccc3=N2)[nH]/c1=C\c1[nH]c(C)cc1C
active: [11] -0.218 | [12] -0.107 | [13] -0.709 | [14] -0.236 | [15] -2.64 | [16] -1.14 | [17] -3.15 | [18] -1.55 | [19] -4.31 | [20] -2.5
inactive: [9] -0.00852 | [10] -0.0389

COc1nc(N/N=C/c2ccccc2F)nc(N2CCCCC2)n1
inactive: [1] 0.0265 | [2] 0.00454 | [3] 0.104 | [4] -0.0151

NC(Cc1ccc(F)cc1)C(=O)O (centres undefined)
inactive: 0.025 µM, library screen: screen2, EWS-FLI1 expression: high (no doxycycline) 0.118 | 0.025 µM, library screen: screen2, EWS-FLI1 expression: low (doxycycline-induced shRNA knockdown) 0.0851 | [1] 0.119 | [2] 0.172 | [5] 0.158 | [6] 0.0689 | [3] 0.144 | [4] 0.0179 | [7] 0.2 | [8] 0.0773 | 25 µM, library screen: screen2, EWS-FLI1 expression: high (no doxycycline) 0.0209 | 25 µM, library screen: screen2, EWS-FLI1 expression: low (doxycycline-induced shRNA knockdown) 0.0999

CSCCC(NC=O)C(=O)NC(C)C(=O)O (centres undefined)
inactive: [1] 0.11 | [2] 0.0779 | [3] 0.177 | [4] 0.154

O=C1c2c(O)ccc(O)c2C(=O)c2c(NCCNCCO)ccc(NCCNCCO)c21
active: [9] -0.962 | [10] -0.246 | [1] -1.93 | [2] -0.576 | [5] -2.25 | [6] -0.221 | [11] -1.25 | [12] -0.351 | [13] -1.51 | [14] -0.325 | [3] -4.22 | [4] -3.67 | [7] -2.87 | [8] -0.985 | [15] -2.02 | [16] -0.758 | [17] -3.96 | [18] -3.09 | [19] -4.26 | [20] -4.25

O=C1c2cccc(O)c2C(=O)c2c(O)cccc21
inactive: [1] 0.127 | [2] 0.109 | [3] 0.149 | [4] 0.271

O=C1c2ccc(O)c(O)c2C(=O)c2c(O)ccc(O)c21
inactive: [1] 0.0226 | [2] 0.0878 | [3] 0.117 | [4] -0.00838

NC(N)=NCCC[C@H](N[C@H](CCC(=O)O)C(=O)O)C(=O)O
inactive: [1] 0.0848 | [2] 0.0238 | [3] 0.123 | [4] 0.0291

O=P(O)(O)C(O)c1ccc2ccccc2c1 (centres undefined)
inactive: [21] 0.0997 | [22] 0.0649 | [1] 0.143 | [2] -0.0248 | [3] 0.0554 | [4] 0.0311 | [23] 0.0292 | [24] 0.0551

C=CC(=O)c1ccc2ccccc2c1
0.286: [1]
inactive: [22] 0.0903 | [2] 0.00371 | [4] 0.198 | [24] -0.0301
0.279: [21]
active: [3] -0.264 | [23] -0.287

C/C(=C\C(=O)Nc1ccccc1C(=O)O)c1ccc2ccccc2c1
inactive: [9] 0.0459 | [10] 0.0279 | [11] -0.00745 | [12] -0.00325 | [13] -0.0219 | [14] 0.0436 | [15] 0.00499 | [16] -1.3e-05 | [17] -0.0171 | [18] 0.0177 | [19] 0.0665 | [20] 0.0416

NC(=O)c1cc[n+](CC2=C(C(=O)O)N3C(=O)[C@@H](NC(=O)C(c4ccccc4)S(=O)(=O)O)[C@H]3SC2)cc1 (some centres undefined)
inactive: [1] -0.0396 | [2] 0.081 | [3] -0.00797 | [4] 0.0119

CN1CCN(c2nc3ccccn3c(=O)c2/C=C2\SC(=S)N(C)C2=O)CC1
inactive: [1] 0.017 | [2] -0.00298 | [3] 0.0372 | [4] -0.00837

COc1ccc(-c2cc(=O)c3c(O)cc(O[C@@H]4O[C@H](CO[C@@H]5O[C@@H](C)[C@H](O)[C@@H](O)[C@H]5O)[C@@H](O)[C@H](O)[C@H]4O)cc3o2)cc1O
inactive: [2] 0.0382 | [4] 0.0709
active: [1] -0.0892 | [3] -0.0968

COc1ccc(-c2cc(=O)c3c(O)cc(O[C@@H]4O[C@H](CO[C@@H]5O[C@@H](C)[C@H](O)[C@@H](O)[C@H]5O)[C@@H](O)[C@H](O)[C@H]4O)cc3o2)cc1
inactive: [1] 0.0703 | [2] 0.0696 | [3] 0.0879 | [4] 0.0994

COc1ccc(-c2cc(=O)c3c(O)c(OC)c(OC4OC(COC5OC(C)C(O)C(O)C5O)C(O)C(O)C4O)cc3o2)cc1 (centres undefined)
inactive: [1] 0.0877 | [2] 0.0838 | [3] 0.171 | [4] 0.116

COc1cc(O)c2c(=O)cc(-c3ccc(OC)c(O)c3)oc2c1
inactive: [1] 0.0474 | [2] 0.00819 | [3] 0.132 | [4] 0.0369

COc1ccc(-c2cc(=O)c3c(O)c(OC)c(OC)cc3o2)cc1O
active: [3] -0.654
inactive: [1] -0.076 | [2] -0.0378 | [4] -0.145

COc1ccc(-c2cc(=O)c3c(O)cc(O)cc3o2)cc1O
inactive: [1] -0.0193 | [2] -0.536 | [3] -0.0793 | [4] 0.0681
